# Measurements: the supplement of paper PMC4022240
# ± gives the standard deviation.
# T1: HaloTag-ATRX ADD domain (163-292)
# T1 chain: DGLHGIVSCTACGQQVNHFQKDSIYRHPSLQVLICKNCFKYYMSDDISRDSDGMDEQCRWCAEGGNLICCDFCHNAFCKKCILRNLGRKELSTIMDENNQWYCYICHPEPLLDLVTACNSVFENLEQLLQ
# What was measured:
# Assay in all cases: peptide microarray binding signal (635 nm), min-max normalized on array (fraction of array maximum); higher = stronger binding
# [1] = molecular target: T1, HaloTag-ATRX ADD domain (163-292)
# Experimental: (§1)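 Histone 13-mer peptides were synthesized as cellulose conjugates with a C-terminal 20-atom PEG linker and printed in triplicate on nitrocellulose. The sequence given is the unmodified backbone; PTMs (Kme1/2/3, Kac, Sph/Tph, Rme/Rme2a/Rme2s, Rcit) are listed in the label and the 'peptide modifications' condition. Slides were probed at 4 °C for 1 h with biotin-labelled (HQ)5-HaloTag reader fusions (ATRX-ADD, ING2-PHD) then streptavidin-Alexa647, or with rabbit histone antibodies then anti-rabbit Alexa647. The mean 635 nm signal of the triplicate spots was scaled 0-1 between the lowest and highest values on each array.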
# [2] = molecular target: HaloTag-ING2 PHD (mouse Ing2 200-280)
# Experimental: as §1
# [3] = molecular target: anti-H3K4me3 antibody ab8580
# Experimental: as §1
# [4] = molecular target: anti-H3K9me3 antibody ab8898
# Experimental: as §1
# [5] = peptide region: H2B 7-19, peptide modifications: H2BK11ac H2BK12ac H2BK15ac, binder concentration: 1:2,000 dilution
# [6] = peptide region: H2B 7-19, peptide modifications: H2BK11ac H2BK12ac H2BK15ac, binder concentration: 1:10,000 dilution
# [7] = peptide region: H2B 7-19, peptide modifications: H2BK11ac H2BK12ac H2BS14ph H2BK15ac H2BK16ac, binder concentration: 1:2,000 dilution
# [8] = peptide region: H2B 7-19, peptide modifications: H2BK11ac H2BK12ac H2BS14ph H2BK15ac H2BK16ac, binder concentration: 1:10,000 dilution
# [9] = peptide region: H2A 11-23, peptide modifications: H2AK15ac H2AT16ph, binder concentration: 1:2,000 dilution
# [10] = peptide region: H2A 11-23, peptide modifications: H2AK15ac H2AT16ph, binder concentration: 1:10,000 dilution
# [11] = peptide region: H2A 11-23, peptide modifications: H2AK13ac, binder concentration: 1:2,000 dilution
# [12] = peptide region: H2A 11-23, peptide modifications: H2AK13ac, binder concentration: 1:10,000 dilution
# [13] = peptide region: H2B 1-13, peptide modifications: H2BK11ac, binder concentration: 1:2,000 dilution
# [14] = peptide region: H2B 1-13, peptide modifications: H2BK11ac, binder concentration: 1:10,000 dilution
binder,measurement,setting,value
APAPKKGSKKAVT [H2B 7-19 A P A P Kac Kac G S Kac K A V T],peptide microarray binding signal,"[1]; peptide region: H2B 7-19, peptide modifications: H2BK11ac H2BK12ac H2BK15ac, binder concentration: 50 nM",0.00809 ± 0.00032
same,peptide microarray binding signal,"[1]; peptide region: H2B 7-19, peptide modifications: H2BK11ac H2BK12ac H2BK15ac, binder concentration: 500 nM",0.0163 ± 0.00026
same,peptide microarray binding signal,"[2]; peptide region: H2B 7-19, peptide modifications: H2BK11ac H2BK12ac H2BK15ac, binder concentration: 10 nM",0.0198 ± 0.0062
same,peptide microarray binding signal,"[2]; peptide region: H2B 7-19, peptide modifications: H2BK11ac H2BK12ac H2BK15ac, binder concentration: 100 nM",0.0125 ± 0.0012
same,peptide microarray binding signal,[3]; [5],0.0168 ± 0.0011
same,peptide microarray binding signal,[3]; [6],0.00325 ± 0.00019
same,peptide microarray binding signal,[4]; [5],0.00323 ± 0.00057
same,peptide microarray binding signal,[4]; [6],0.00248 ± 0.00015
APAPKKGSKKAVT [H2B 7-19 A P A P Kac Kac G Sph Kac Kac A V T],peptide microarray binding signal,"[1]; peptide region: H2B 7-19, peptide modifications: H2BK11ac H2BK12ac H2BS14ph H2BK15ac H2BK16ac, binder concentration: 50 nM",0.00254 ± 2.9e-05
same,peptide microarray binding signal,"[1]; peptide region: H2B 7-19, peptide modifications: H2BK11ac H2BK12ac H2BS14ph H2BK15ac H2BK16ac, binder concentration: 500 nM",0.00495 ± 8.6e-05
same,peptide microarray binding signal,"[2]; peptide region: H2B 7-19, peptide modifications: H2BK11ac H2BK12ac H2BS14ph H2BK15ac H2BK16ac, binder concentration: 10 nM",0.00639 ± 0.00065
same,peptide microarray binding signal,"[2]; peptide region: H2B 7-19, peptide modifications: H2BK11ac H2BK12ac H2BS14ph H2BK15ac H2BK16ac, binder concentration: 100 nM",0.00163 ± 1.7e-05
same,peptide microarray binding signal,[3]; [7],0.00523 ± 0.00045
same,peptide microarray binding signal,[3]; [8],0.00126 ± 2.2e-05
same,peptide microarray binding signal,[4]; [7],0.000891 ± 6e-05
same,peptide microarray binding signal,[4]; [8],0.00098 ± 1.7e-05
RAKAKTRSSRAGL [H2A 11-23 R A K A Kac Tph R S S R A G L],peptide microarray binding signal,"[1]; peptide region: H2A 11-23, peptide modifications: H2AK15ac H2AT16ph, binder concentration: 50 nM",0.006489 ± 4.3e-05
same,peptide microarray binding signal,"[1]; peptide region: H2A 11-23, peptide modifications: H2AK15ac H2AT16ph, binder concentration: 500 nM",0.0117 ± 0.00031
same,peptide microarray binding signal,"[2]; peptide region: H2A 11-23, peptide modifications: H2AK15ac H2AT16ph, binder concentration: 10 nM",0.00722 ± 0.0003
same,peptide microarray binding signal,"[2]; peptide region: H2A 11-23, peptide modifications: H2AK15ac H2AT16ph, binder concentration: 100 nM",0.0188 ± 0.00091
same,peptide microarray binding signal,[3]; [9],0.000925 ± 7.2e-05
same,peptide microarray binding signal,[3]; [10],0.00103 ± 2.8e-05
same,peptide microarray binding signal,[4]; [9],0.000513 ± 2.1e-05
same,peptide microarray binding signal,[4]; [10],0.000923 ± 2.5e-05
RAKAKTRSSRAGL [H2A 11-23 R A Kac A K T R S S R A G L],peptide microarray binding signal,"[1]; peptide region: H2A 11-23, peptide modifications: H2AK13ac, binder concentration: 50 nM",0.00351 ± 0.00033
same,peptide microarray binding signal,"[1]; peptide region: H2A 11-23, peptide modifications: H2AK13ac, binder concentration: 500 nM",0.00457
same,peptide microarray binding signal,"[2]; peptide region: H2A 11-23, peptide modifications: H2AK13ac, binder concentration: 10 nM",0.003641 ± 3.4e-05
same,peptide microarray binding signal,"[2]; peptide region: H2A 11-23, peptide modifications: H2AK13ac, binder concentration: 100 nM",0.0034 ± 0.00042
same,peptide microarray binding signal,[3]; [11],0.00051 ± 3.1e-05
same,peptide microarray binding signal,[3]; [12],0.00103 ± 2.8e-05
same,peptide microarray binding signal,[4]; [11],0.000378 ± 1.6e-05
same,peptide microarray binding signal,[4]; [12],0.00075 ± 2.9e-05
PEPAKSAPAPKKG [H2B 1-13 P E P A K S A P A P Kac K G],peptide microarray binding signal,"[1]; peptide region: H2B 1-13, peptide modifications: H2BK11ac, binder concentration: 50 nM",0.00254 ± 0.00043
same,peptide microarray binding signal,"[1]; peptide region: H2B 1-13, peptide modifications: H2BK11ac, binder concentration: 500 nM",0.001762 ± 1.6e-05
same,peptide microarray binding signal,"[2]; peptide region: H2B 1-13, peptide modifications: H2BK11ac, binder concentration: 10 nM",0.0156 ± 0.012
same,peptide microarray binding signal,"[2]; peptide region: H2B 1-13, peptide modifications: H2BK11ac, binder concentration: 100 nM",0.00113
same,peptide microarray binding signal,[3]; [13],0.000774 ± 9.3e-05
same,peptide microarray binding signal,[3]; [14],0.000342 ± 3.8e-06
same,peptide microarray binding signal,[4]; [13],0.000302 ± 1.1e-05
same,peptide microarray binding signal,[4]; [14],0.000404 ± 4.4e-06
